Unmarked numbers belong to inactive results. Records with an inconclusive call do not appear. Activity calls are given as the source filed them. Calls follow the shape of the dose curve; as a rule, active = well fitted curve in the direction sought with a large enough effect; inconclusive = small, poorly fitted or top-dose-only effect, or another doubt; inactive = no such curve, though single readings can be large; an effect the other way counts as inactive or inconclusive.

In assay [1] the test system is Zika virus NS2B-NS3 protease (unlinked complex). The experiment in a line: Primary screen GU Rhodamine qHTS for Zika virus inhibitors: Unlinked NS2B-NS3 protease assay (AID 1347159). Also: % is scaled to controls: 0 for no effect and ±100 for the full control effect; nearly all actives have a fitted effect of over 60% in size. Summed up:
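Percent inhibition derives from the 15-min fluorescence change (ex 480, em 540 nm), normalized to no-enzyme and no-inhibitor wells. Reactions contained 25 nM NS2B-NS3 complex and 1.5 microM substrate in 10 mM Tris-HCl pH 8.0.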
(In general: In qHTS, concentration-response curves come from the screen itself.)

Assay [2] deals with Zika virus NS2B-NS3 protease (linked construct). The experiment in a line: Primary screen NINDS Rhodamine qHTS for Zika virus inhibitors (AID 1347160). Also: nearly all actives have a fitted effect of over 55% in size. In short, it runs like this:
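In 10 mM Tris-HCl pH 8.0 containing 0.01% Tween 20, linked NS2B-NS3 protease (25 nM final) is exposed to test compounds for 15 min. Cleavage of 1.5 microM Rhodamine110 substrate is tracked by fluorescence over 15 min.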

In assay [3] the target is Glutathione peroxidase 1 (Homo sapiens) (UniProt P07203). The experiment in a line: Primary qHTS Assay for Inhibitors of Recombinant Selenoprotein Glutathione Peroxidase 1 (GPX1) (AID 1845191). Also: nearly all actives have a fitted effect of over 65% in size. Summed up:
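GR-coupled assay: compounds preincubated 30 min at room temperature with GPX1, then reaction started with CHP; final 10 nM GPX1, 1 mM GSH, 0.5 mM CHP, 0.5 mM NADPH, 100 nM GR, 0.01% BSA, pH 7.5 Tris buffer. NADPH fluorescence (340/450 nm) read at 0 and 15 min.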

Assay [4] deals with Phospholipid hydroperoxide glutathione peroxidase GPX4 (Homo sapiens) (UniProt P36969). The experiment in a line: Primary qHTS Assay for Inhibitors of Recombinant Selenoprotein Glutathione Peroxidase 4 (GPX4) (AID 1845192). Also: % is scaled to controls: 0 for no effect and ±100 for the full control effect; nearly all actives have a fitted effect of over 65% in size. In short, it runs like this:
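GR-coupled assay: recombinant GPX4 preincubated 30 min with compound at room temperature; final 200 nM GPX4, 1 mM GSH, 0.5 mM cumene hydroperoxide, 0.5 mM NADPH, 100 nM GR, 0.01% BSA, pH 7.5 Tris. NADPH fluorescence (340/450 nm) read at 0 and 15 min.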

Assay [5] concerns the target Luciferin 4-monooxygenase (Photinus pyralis) (UniProt P08659). The experiment in a line: Primary firefly luciferase (FLuc) qHTS assay for identification of artifact compounds. (AID 1845220).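 Also: plate controls were DMSO vehicle for no effect and no enzyme for full effect; nearly all actives have a fitted effect of over 60% in size.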 As to conditions: outcome: dose series up to 54.1 µM unless noted. In short, it runs like this: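 Titrated compounds were incubated 15 min at RT, protected from light, with luciferin and ATP at 10 uM; reaction started with 10 nM FLuc, luminescence imaged at 5 min, and concentration-response fitted by Hill equation.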

Assay [6] in a line: Primary fluorescence-based thiol-reactive (MSTI) qHTS assay for identification of artifact compounds. (AID 1845221).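 Also: thiol-reactive compounds lower the probe fluorescence signal; nearly all actives have a fitted effect of over 65% in size.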 Summed up:
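Compounds were incubated 1 h at room temperature in the dark with the MSTI probe (4 uM) in PBS pH 7.4, 2% DMSO. Signals were normalized between Acetyl-MSTI and MSTI.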

The subject of assay [7] is Nanoluciferase (engineered Oplophorus gracilirostris luciferase). The experiment in a line: Primary Nanoluciferase (NLuc) qHTS assay for identification of artifact compounds. (AID 1845222).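 Also: NLuc secreted into diluted conditioned medium of S16 cells; 0% = DMSO and -100% = no enzyme.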 In short, it runs like this: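 qHTS format, against NLuc in S16 cell-conditioned medium. Nano-Glo substrate 1:100 was added after 15 min at room temperature. Luminescence was taken after a further 5 min.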

The test system of assay [8] is CRL-7250. The experiment in a line: Cytotoxic Profiling of Annotated Libraries Using Quantitative High-Throughput Screening (AID 1296008). Also: nearly all actives have a fitted effect of over 60% in size. Also: potency is read from the fitted curve at half-maximal effect. As to max response: % is scaled to controls: 0 for no effect and ±100 for the full control effect. As to conditions: Five cell lines viability, CellTiter-Glo ATP luminescence, 48-72 h; max response: active compounds read low. Summed up: (§1)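 Cells exposed to compounds for 48 or 72 hr at 37 degrees Celsius. Viability read as ATP-coupled luminescence with CellTiter-Glo after 10 min at room temperature.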

The subject of assay [9] is NIH3T3. The description is as above. As to conditions: Five cell lines viability, CellTiter-Glo ATP luminescence, 48-72 h; max response: active compounds read low. Summed up:
as §1

Assay [10] has as its system C33A. The experiment in a line: Primary qHTS to identify gynecologic anti-cancer compounds using libraries of approved drugs and bioactive compounds (AID 1345084). Also: nearly all actives have a fitted effect of over 55% in size. Also: potency is read from the fitted curve at half-maximal effect. As to conditions: Gynecologic cancer cell panel viability, ATPlite luminescence, 48 h; series mostly up to 57.5 µM. In short, it runs like this: (§2)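 Luminescence from the ATPlite ATP-monitoring reagent indicates viable cell number; lower signal means cytotoxicity. Cells received compound 16 h after seeding and were exposed for 48 h across five concentrations.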

The test system of assay [11] is CAOV3. The description is as above. As to conditions: Gynecologic cancer cell panel viability, ATPlite luminescence, 48 h; series mostly up to 57.5 µM. Summed up: as §2
On the technique in general: ATP-based viability assays read luminescence as a measure of living cells.

Assay [12] concerns CASKI. The assay is described as above. As to conditions: Gynecologic cancer cell panel viability, ATPlite luminescence, 48 h; series mostly up to 57.5 µM. Summed up: as §2
The subject of assay [13] is Es-2. Described as above. As to conditions: Gynecologic cancer cell panel viability, ATPlite luminescence, 48 h; series mostly up to 57.5 µM. Summed up: as §2
Assay [14] deals with Hek293T. The description is as above. As to conditions: Gynecologic cancer cell panel viability, ATPlite luminescence, 48 h, control line for the selectivity index; series mostly up to 57.5 µM. Summed up: as §2
The test system of assay [15] is JEG-3. Described as above. As to conditions: Gynecologic cancer cell panel viability, ATPlite luminescence, 48 h; series mostly up to 57.5 µM. Summed up:
as §2

The subject of assay [16] is OV90. The description is as above. As to conditions: Gynecologic cancer cell panel viability, ATPlite luminescence, 48 h; series mostly up to 57.5 µM. In short, it runs like this: as §2
Assay [17] has as its system PA-1. The description is as above. As to conditions: Gynecologic cancer cell panel viability, ATPlite luminescence, 48 h; series mostly up to 57.5 µM. In short, it runs like this:
as §2

The subject of assay [18] is Tov-21-G. The description is as above. As to conditions: Gynecologic cancer cell panel viability, ATPlite luminescence, 48 h; series mostly up to 57.5 µM. Summed up: as §2
Assay [19] deals with Tov112D. The description is as above. As to conditions: Gynecologic cancer cell panel viability, ATPlite luminescence, 48 h; series mostly up to 57.5 µM. In short, it runs like this: as §2
The target in assay [20] is Calcium and integrin-binding protein 1 (Homo sapiens) (UniProt Q99828). The experiment in a line: Primary qHTS for Identification of Calcium Integrin Binding Protein 1 (CIB1) Competitor (AID 1508620). Also: top concentration of the series differs between compounds; % is scaled to controls: 0 for no effect and ±100 for the full control effect. In short, it runs like this: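 Fluorescence polarization competition: GST-tagged CIB1 (1 uM final) preincubated with compound 15 min at room temperature, then FITC-labelled alphaIIb peptide (100 nM final) added. After 15 min at room temperature, polarization read at Ex 480/Em 540.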
Chain of Calcium and integrin-binding protein 1 (Homo sapiens) (Q99828 whole entry, looked up): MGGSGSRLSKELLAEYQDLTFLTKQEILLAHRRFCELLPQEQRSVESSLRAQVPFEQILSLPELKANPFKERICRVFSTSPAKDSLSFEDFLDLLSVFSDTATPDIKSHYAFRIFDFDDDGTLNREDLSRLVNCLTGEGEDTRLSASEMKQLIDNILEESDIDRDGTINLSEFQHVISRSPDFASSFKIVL

Chain of Phospholipid hydroperoxide glutathione peroxidase GPX4 (Homo sapiens) (P36969 whole entry, looked up): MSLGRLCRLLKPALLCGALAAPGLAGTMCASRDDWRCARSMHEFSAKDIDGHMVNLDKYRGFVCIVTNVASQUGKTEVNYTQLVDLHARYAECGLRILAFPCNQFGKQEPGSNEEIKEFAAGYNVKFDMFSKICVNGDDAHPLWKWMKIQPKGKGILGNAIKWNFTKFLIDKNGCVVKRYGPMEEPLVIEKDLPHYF
Chain of Glutathione peroxidase 1 (Homo sapiens) (P07203 whole entry, looked up): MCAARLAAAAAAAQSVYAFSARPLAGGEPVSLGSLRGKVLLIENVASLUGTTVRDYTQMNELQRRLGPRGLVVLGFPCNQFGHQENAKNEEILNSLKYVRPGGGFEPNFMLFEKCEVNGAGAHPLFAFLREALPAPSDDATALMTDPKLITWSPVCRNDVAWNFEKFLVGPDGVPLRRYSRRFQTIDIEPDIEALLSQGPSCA

Consider `CCCCCn1cc(C(=O)Oc2cccc3cccnc23)c2ccccc21`, for which the Potency result in assay [1], in assay [2], in [3], in assay [4], in assay [6] and in assay [7] was “inactive” each time. Further, the Potency entry in assay [10], in assay [11], in assay [12], in [13], in assay [14] and in [15] was “inactive” in each case. Moreover, the Potency entry in assay [16], in assay [17], in assay [18] and in assay [19] was “inactive” each time. For the same compound, the result in assay [5] and in assay [8] was inactive. Besides, the max response in assay [9] was -5.3%.

Regarding `C=C1C2(C)CC3C(C)(O)C4=CC(=O)OC(C)(C)C4=CCC3(C)C13C(=O)OC(C)C3(O)C2=O` (centres undefined), the Potency entry in assay [1], in [2], in assay [4], in assay [7], in assay [10] and in [11] was “inactive” in each case. Besides, the Potency result in assay [12], in assay [13], in assay [14], in assay [15], in [16] and in [17] was “inactive” throughout. The Potency entry in [18] and in [19] was “inactive” each time. Besides, in [5], the call was inactive. In addition, the max response in assay [8] is -8.29%; in [9], -1.67%.

Consider `COC(=O)C12C(=O)C(C)(O)C(=O)C1(C)C(C)=CC1C34CCC(OC3=O)C(C)(C)C4CCC12C` (centres undefined), for which the Potency entry in assay [1], in assay [2], in assay [20], in assay [3], in [4] and in [7] was “inactive” throughout. Moreover, the Potency result in [10], in [11], in assay [12], in assay [13], in assay [14] and in assay [15] was “inactive” throughout. The Potency entry in assay [16], in [17], in assay [18] and in assay [19] was “inactive” each time. The compound was called inactive in assay [5]. In addition, the max response in assay [8] is -8.47%; in [9], -10.7%.

Take `C=C(C)[C@@]12O[C@@H]1[C@@]1(C)C(=CC2=O)CC[C@@H](OC(C)=O)[C@@H]1C`: the Potency entry in assay [20], in [3], in assay [4], in assay [6], in [7] and in assay [11] was “inactive” throughout. Moreover, the Potency entry in assay [12] and in [15] was “inactive” each time. Further, the compound was classed as inactive in assay [5]. Besides, the figures for the Potency in assay [8], in assay [9] and in assay [18] were 6.51 µM (active), 3.66 µM (active) and 10 µM (active), respectively.

With `CC12CCC3C(C1)c1c(cc(O)c(C(=O)c4ccccc4)c1OC3(C)C)O2` (centres undefined), the Potency result in assay [2], in [20], in assay [4], in assay [6], in assay [7] and in [10] was “inactive” in each case. The Potency entry in assay [11], in assay [12], in [13], in [14], in [15] and in assay [16] was “inactive” in each case. Also, the Potency result in assay [17], in assay [18] and in assay [19] was “inactive” in each case. Moreover, the compound was called inactive in assay [5] and in [8]. Further, the max response in assay [9] was 3.12%.

With `CCCN(CCC)[C@@H]1CCc2ccc3[nH]c(C#N)cc3c2C1`, the Potency result in [1], in assay [2], in assay [20], in assay [3], in [4] and in assay [6] was “inactive” each time. Besides, the Potency entry in [7], in assay [10], in assay [11], in assay [12], in assay [13] and in assay [14] was “inactive” each time. Besides, the Potency entry in assay [15], in assay [16], in assay [17], in [18] and in assay [19] was “inactive” in each case. Also, the call in assay [8] and in assay [9] was inactive.

(Values after PubChem BioAssay (NCATS).)
